Screens (PubChem)
Hits are enriched below; roughly 2.8% of the tested compounds scored in any of these assays.
POLK inh: DNA polymerase kappa (human) inhibition; Q9UBT6; purified Pol kappa, fluorescent DNA synthesis assay, 10 min; Potency, µM (top dose mostly 107 µM), without a hit: top-dose activity, negative = inhibition, most hits filed as inhibitors; 400,000 tested, 0.53% active; also: potency is read from the fitted curve at half-maximal effect; % is scaled to controls: 0 for no effect and ±100 for the full control effect
Target sequence (Q9UBT6 whole entry, looked up): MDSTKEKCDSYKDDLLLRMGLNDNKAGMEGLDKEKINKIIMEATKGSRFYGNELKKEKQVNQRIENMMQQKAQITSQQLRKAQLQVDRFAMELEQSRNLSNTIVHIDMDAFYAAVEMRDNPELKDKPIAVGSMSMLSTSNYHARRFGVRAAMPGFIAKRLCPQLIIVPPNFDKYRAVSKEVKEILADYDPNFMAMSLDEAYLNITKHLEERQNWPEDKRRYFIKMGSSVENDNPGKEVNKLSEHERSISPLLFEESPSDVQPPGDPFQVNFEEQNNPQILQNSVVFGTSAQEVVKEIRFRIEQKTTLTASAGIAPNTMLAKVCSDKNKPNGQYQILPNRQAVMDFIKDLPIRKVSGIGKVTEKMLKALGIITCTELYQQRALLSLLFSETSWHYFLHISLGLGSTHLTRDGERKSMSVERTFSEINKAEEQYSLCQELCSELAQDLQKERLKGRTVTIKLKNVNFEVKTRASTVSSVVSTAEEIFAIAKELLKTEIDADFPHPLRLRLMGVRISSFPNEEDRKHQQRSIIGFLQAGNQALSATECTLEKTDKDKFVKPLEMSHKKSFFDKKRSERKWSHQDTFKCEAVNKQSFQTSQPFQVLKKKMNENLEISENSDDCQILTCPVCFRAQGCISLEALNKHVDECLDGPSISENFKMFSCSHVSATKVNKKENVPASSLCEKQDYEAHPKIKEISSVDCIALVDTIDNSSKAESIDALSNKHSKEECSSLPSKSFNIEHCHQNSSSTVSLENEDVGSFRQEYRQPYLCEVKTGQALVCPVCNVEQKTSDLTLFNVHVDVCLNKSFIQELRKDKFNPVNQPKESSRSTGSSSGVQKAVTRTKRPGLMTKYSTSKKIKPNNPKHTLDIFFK
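Inhibition of 10 nM Pol kappa is measured by a fluorescent read-out at 0 and 10 min following addition of 50 nM substrate (final), with a 15-min room-temperature compound preincubation.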
PI5P4Ka inh: PI5P4K alpha (human) kinase inhibition. P48426. PI5P4Kalpha enzyme, ADP-Glo luminescence, 60 min; active compounds read low. max response, %. 330,000 tested, 1.2% active; active = max response of -50% or lower; inconclusive = between -30% and -50%; inactive = -30% or higher; also: value at the top dose of about 77 µM; % is scaled to controls: 0 for no effect and ±100 for the full control effect
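ADP-Glo luminescence end-point read after a 60 min room-temperature kinase reaction of PI5P4Kalpha plus substrate, initiated with ATP at 5 microM final. Buffer: 0.038 M HEPES pH 7.4, EGTA, 0.1% CHAPS, 5% DMSO.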
POLH inh: DNA polymerase eta (human) inhibition; Q9Y253; recombinant Pol eta, fluorescent DNA replication assay; Potency, µM (top dose mostly 114 µM), for the others: at the top dose activity change, negative = inhibition, usual class: inhibitors; 390,000 tested, 1.2% active; also: potency is read from the fitted curve at half-maximal effect; % is scaled to controls: 0 for no effect and ±100 for the full control effect
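Fluorescent replication assay: 50 nM final substrate added after a 15 min room-temperature compound preincubation with 10 nM enzyme. Signal taken at 0 min and again at 10 min.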
POLB inh: blocks human DNA polymerase beta activity; Potency, µM (titrated, usually from 114 µM), inactives show at the highest dose activity change, negative = inhibition, usual class: inhibitors; 340,000 tested, 1.3% active; P06746; Pol beta primer extension/strand displacement, fluorescence kinetic; also: potency is read from the fitted curve at half-maximal effect; % is scaled to controls: 0 for no effect and ±100 for the full control effect
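Values derive from four-parameter Hill fits of normalized kinetic data: reads at 0 and 10 min following addition of 50 nM substrate to 10 nM Pol beta preincubated 15 min with compound.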
WRN helicase inh: blocks human WRN helicase | WRN helicase unwinding, fluorescent forked duplex, kinetic | Potency, µM (highest dose often 114 µM), inactives show top-dose activity change, negative = inhibition, hits mostly inhibitors | 360,000 tested, 0.46% active; also: potency is read from the fitted curve at half-maximal effect; % is scaled to controls: 0 for no effect and ±100 for the full control effect; nearly all actives have a fitted effect of over 55% in size
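Fluorescence dequenching readout, ex 525 nm/em 598 nm, kinetic mode: forked duplex DNA (100 nM final) with adjacent fluorophore and quencher unwound by WRN (20 nM final) with 2 mM ATP. Compound preincubation 15 min, room temperature.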
POLI inh: inhibitors of human DNA polymerase iota; Pol iota fluorescent replication assay, 10 min; Potency, µM (titrated, usually from 115 µM), inactives show at the top dose activity, negative = inhibition, most hits filed as inhibitors; 390,000 tested, 1% active; AID 588590; also: potency is read from the fitted curve at half-maximal effect
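Pol iota at 10 nM preincubated 15 min with compounds at room temperature; reaction started with fluorescent substrate, 50 nM final. Fluorescence read kinetically at 0 and 10 min; buffer-only wells as negative control.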
Numbers without * were called inactive; ? = inconclusive; · = no result shown; ! = a repeat was not active; [ ] = dose if it differs, or a comment. Unless noted, calls follow the shape of the dose curve; as a rule, active = well fitted curve in the direction sought with a large enough effect; inconclusive = small, poorly fitted or top-dose-only effect, or another doubt; inactive = no such curve, though single readings can be large; an effect the other way counts as inactive or inconclusive.

SMILES	POLK inh	PI5P4Ka inh	POLH inh	POLB inh	WRN helicase inh	POLI inh
CCc1ccc(-n2nnc(-c3nsc(NC(=O)c4ccccc4Cl)n3)c2C)cc1	-17%	·	-10%	?	·	-1%
CC(=O)Nc1cccc(C(=O)/C=C/c2ccco2)c1	-32%	-13	?	8%	-15%	?
CCc1ccccc1-n1nnc(-c2nsc(NC(=O)c3ccc(C)c(C)c3)n2)c1C	-8%	·	-24%	-29%	·	-19%
C=C(CC)C(=O)c1ccc(OCC(=O)O)c(Cl)c1Cl	-7%	-19	79µM*	1%	?	10µM*
CCCn1c(CCC(=O)Nc2cc(OC)cc(OC)c2)nc2cccnc21	6%	·	-11%	24%	·	57%
Clc1ccc2c(NNc3ccccc3Cl)ccnc2c1	-12%	0	2%	0%	-3%	14%
CC[N+]1(C)CCC(O)(c2ccc(OC)cc2)C(C(=O)c2ccc(OC)cc2)C1 (centres undefined)	-8%	-3	?	·	10µM*	?
Cc1ccc(NC(=O)c2ccc(Br)o2)cc1S(=O)(=O)N(C)C	6%	-19	-1%	13%	-2%	25%
O=C(/C=C/c1ccc(O)cc1)c1ccc(NC2=C(N3CCCCC3)C(=O)c3ccccc3C2=O)cc1	-11%	-29	?	?	-35%	28µM*
Cc1ccnc(NS(=O)(=O)c2ccc(NC(=O)c3cc(-c4ccc(Br)cc4)nc4ccccc34)cc2)n1	-32%	?	35µM*	79µM*	?	45µM*
COc1ccc(NC(=O)CCc2nnc3ccc(NCc4ccc5c(c4)OCO5)nn23)cc1	-14%	0	-13%	?	-12%[11.6 µM]	45µM*
Cc1ccc(-c2[nH]nc3c2C(c2ccsc2)C(C#N)=C(N)O3)cc1 (centres undefined)	1%	-52*	-7%	12%	11%	12%
COc1ccccc1C(=O)NC(=O)Nc1c(C)cc(C)cc1C	-2%	6	-22%	-15%	-1%	11%
CCCCCCC(=O)N(O)C1CC(=O)N(c2ccc(Cl)cc2)C1=O (centres undefined)	3%	-26	-8%	-14%	79µM*	-2%
C[n+]1ccnc2ccccc21	2%	·	·	·	·	-14%
CCOc1ccc(C(=O)Nc2c(C)nc(Nc3ccccc3)nc2Nc2ccccc2)cc1OCC	-20%	·	-14%	15%	·	71µM*
O=C(Cc1ccccc1)NC1(O)C(=O)c2ccccc2C1=O	-1%	-5	?	31%	-2%[11.6 µM]	7.1µM*
COc1cccc(-c2nccc(-n3ccnc3)n2)c1	3%[60.1 µM]	·	·	·	·	·
COC(=O)c1cc2sc(Cl)cc2n1Cc1nc(-c2ccccc2F)oc1C	-8%	·	-12%	12%	·	6%
Cc1ccc(NC(=O)C(C)OC(=O)c2ccc(Cl)nc2)cc1S(=O)(=O)N1CCOCC1 (centres undefined)	-15%	?	20µM*	·	-17%	?
O=S(=O)(Nc1nc2n(n1)C(c1ccc(F)cc1)C=C(c1ccc(Cl)cc1)N2)c1ccccc1 (centres undefined)	-2%	·	89µM*	8%	·	34%
CN1CCN(S(=O)(=O)c2ccc(NC(=S)NC(=O)c3ccc(Cl)cc3)cc2)CC1	-26%	-51*	?	-3%	-31%	?
CCOC(=O)N1CCN(/[N+]([O-])=N/Oc2ccc([N+](=O)[O-])cc2[N+](=O)[O-])CC1	1%[60.1 µM]	·	·	·	·	?
CC1=CCC2C(=O)N(C(C)c3ccccc3)C(=O)C2C1 (centres undefined)	-6%	·	-8%	1%	0%	3%[58.9 µM]
CC(=O)c1cccc(NS(=O)(=O)c2cc(-c3onc(C)c3C)ccc2C)c1	-15%	·	-5%	?	·	9%
SMILES	POLK inh	PI5P4Ka inh	POLH inh	POLB inh	WRN helicase inh	POLI inh
O=C(NCc1ccc2c(c1)OCO2)c1nc(Cn2cc(Br)cn2)no1	-5%	2	-13%	20%	8%	20%
COc1ccc(N=C2S/C(=C\c3cc(C)n(C)c3C)C(=O)N2CC(C)C)cc1	-8%	-5	-15%	0%	-31%	-6%
COC(=O)c1sc(NC(=S)NNC(=O)c2c(Br)c(C)nn2C)c(C(=O)OC)c1C	-35%	?	50µM*	22µM*	-18%	?
COc1ccc(Cn2c(=O)c3oc4ccccc4c3n(Cc3ccc(F)cc3)c2=O)cc1	-1%	·	-19%	-1%	·	23%
CN(C)CCC1(C2=CCCC2)CC/C(=C/c2ccc(Cl)cc2)C1=O (centres undefined)	-5%	-1	-17%	·	-2%	13%
CCCC[C@@H](C)/C=C(C)/C=C(\C)C(=O)NC1=C[C@@](O)(/C=C/C=C/C=C/C(=O)NC2=C(O)CCC2=O)[C@@H]2O[C@@H]2C1=O	27µM*	·	·	·	·	·
CCC(=O)OC1(C)C(=O)C=C2C=C(c3ccc(C#N)cc3)OC=C2C1=O (centres undefined)	?	-68*	45µM*	·	?	20µM*
CC1(NC(=O)CC[N+](C)(C)CCO)CS(=O)(=O)CC1S(=O)(=O)[O-] (centres undefined)	·	·	·	2µM*	·	·
O=C1C[C@@H](c2ccc(O)c(O)c2)Oc2cc(O[C@H]3O[C@@H](CO)[C@H](O)[C@@H](O)[C@@H]3O)cc(O)c21	21µM*	·	·	·	·	·
Cc1nc2ccc(S(=O)(=O)N(C)CC(=O)Nc3ccccc3F)cc2s1	-5%	-1	-5%	-1%	0%	8%
O=C(/C=C/c1ccco1)OCn1nnc2ccccc2c1=O	-4%	3	-5%	20µM*	-3%	29%
Cc1ccc(NC(=O)C2CCCN2C(=O)OCc2ccccc2)cc1F (centres undefined)	79µM*	6	-9%	30%	2%[11.6 µM]	?
COc1ccc(-n2ncc3c2ncn2nc(-c4ccc(OC)c(OC)c4)nc32)cc1	17%	·	·	25%	·	-2%
CC1(C)C(O)CC[C@]2(C)C1CC[C@@]1(C)C2C(=O)C=C2[C@@H]3C[C@@](C)(C(=O)O)CC[C@@]3(C)CCC21C (some centres undefined)	-6%[60.1 µM]	·	·	·	·	·
Cc1cc(Nc2ccc(O)cc2)ccc1N	-26%	·	·	·	·	20µM*
COc1cccc(C2c3[nH]c4ccccc4c3C[C@H]3C(=O)N(C4CC4)CC(=O)N23)c1 (some centres undefined)	6%	1	?	1%	-1%	32µM*
CC(C)NC(=O)c1ccc2c(=O)n(CC3CCCO3)c(=S)[nH]c2c1 (centres undefined)	-7%	-12	-5%	-6%	2%	131%
O=C1CCN(Cc2ccccc2)CCN1CCSc1ccccc1	?	-2	-5%	-1%	1%	79µM*!
COc1cc(/C=N/NC(=O)CCc2ccccc2)ccc1O	-4%	8	-17%	2%	-12%	-11%
C=C1C(=O)C=C2CN(C(=O)c3ccccc3)[C@@](Cc3ccc(F)cc3)(C(=O)OC)[C@@H]12	-2%	-77*	-12%	-5%	-8%	?
